Bioassay records: PubChem, several laboratories
The list is not random: actives were taken first. Their share in the collection is about 0.69%.
MMP13 inh: human MMP13 inhibitors, primary screen, biochemical, FRET peptide cleavage; Collagenase 3 (Homo sapiens), P45452; MMP-13 fTHP FRET cleavage, Mca fluorescence; inhibition, % at 4 µM; actives 0.07% (n = 65,000);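 active = inhibition above the mean of compound-free control plate wells plus 3 SD, cut at about 14% in these data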;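 note: 0% = DMSO wells and 100% = wells with reference MMP-13 inhibitor after basal subtraction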
FXIIa mix inh: human factor XIIa inhibitors, primary screen, biochemical, pooled compound mixtures, fluorogenic substrate. Coagulation factor XII (Homo sapiens), P00748. purified FXIIa. inhibition, % at 5 µM. actives 0.2% (n = 62,000);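 note: 0% = enzyme without compound and 100% = no enzyme blank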
FXIa inh mix: FXIa protease inhibitors in compound pools, primary screen, biochemical, 10-compound mixtures; actives 0.19% (n = 62,000); purified FXIa, fluorogenic substrate, pooled mixtures; AID 680, 2007; inhibition, % at 5 µM; Coagulation factor XI (Homo sapiens), P03951;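 note: each value is inhibition by a whole ten-compound pool holding the compound; 0% = enzyme with no mixture and 100% = wells lacking enzyme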
Target sequence (P03951 19-387 limits assumed): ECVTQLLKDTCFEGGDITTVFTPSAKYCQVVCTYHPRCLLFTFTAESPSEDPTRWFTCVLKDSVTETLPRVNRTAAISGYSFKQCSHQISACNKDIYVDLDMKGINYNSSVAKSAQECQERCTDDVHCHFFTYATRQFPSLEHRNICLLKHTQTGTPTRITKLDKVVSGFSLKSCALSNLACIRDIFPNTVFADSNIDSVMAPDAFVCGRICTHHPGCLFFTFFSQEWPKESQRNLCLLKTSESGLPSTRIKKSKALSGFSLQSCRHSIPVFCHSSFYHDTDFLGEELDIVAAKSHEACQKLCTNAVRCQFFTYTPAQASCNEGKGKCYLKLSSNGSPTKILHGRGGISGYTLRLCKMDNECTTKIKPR
Target sequence (P03951 388-625 limits assumed): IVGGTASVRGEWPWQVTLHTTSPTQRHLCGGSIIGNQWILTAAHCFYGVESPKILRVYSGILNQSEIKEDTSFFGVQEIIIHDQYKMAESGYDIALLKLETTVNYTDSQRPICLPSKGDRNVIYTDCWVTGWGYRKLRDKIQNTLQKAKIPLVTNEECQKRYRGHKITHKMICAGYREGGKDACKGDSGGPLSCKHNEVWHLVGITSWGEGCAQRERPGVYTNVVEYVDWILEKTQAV
MT1-MMP txn act: MT1-MMP promoter reporter activation – cell-based, luciferase luminescence, primary screen; actives 0.16% (n = 86,000); HT1080 MT1-MMP promoter luciferase reporter, overnight; hits give high values; activation factor at 10 µM; AID 750, 2007;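 active = activation factor of at least 2 for MT1-MMP transcription at 10 µM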
E coli RNAP: E. coli RNAP inhibitors, biochemical | DNA-directed RNA polymerase subunit beta (Escherichia coli (strain K12)), P0A8V2 | E. coli RNA polymerase, fluorescence transcription assay | inhibition, %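 (tested at 10 µM)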 | actives 0.2% (n = 62,000) | AID 559, 2006; in the data active = inhibition above about 20%;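 note: 0% = enzyme without compound and 100% = no enzyme blank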
WNV protease inh: inhibitors of WNV NS2B-NS3 protease, primary screen, biochemical, fluorogenic substrate. z-score (concentration not given with the values). fluorogenic substrate Ex360/Em465; hits give low values. actives 0.18% (n = 65,000); in the data active = z-score below about -3
* = called active by the depositor; · = not tested or not shown. Cut-off read from the data, not from the text of the source, unless noted: active = inhibition above about 20% (passing the limit was not always enough); inactive = the rest.

SMILES	MMP13 inh	FXIIa mix inh	FXIa inh mix	MT1-MMP txn act	E coli RNAP	WNV protease inh
CCC(C)NS(=O)(=O)c1ccc(S(=O)(=O)N(CC(=O)Nc2ccccc2)CC2CCCO2)cc1 (stereo unspecified)	·	·	·	1	·	·
COC(=O)[C@@]1(Cc2ccccc2)[C@H]2c3cc(C(=O)N(C)C)n(CCF)c3C[C@H]2CN1C(=O)c1ccccc1	·	·	·	1.1	·	·
Cc1c(NC(=O)C2CCCN(S(=O)(=O)c3cnc[nH]3)C2)c(=O)n(-c2ccccc2)n1C (stereo unspecified)	6	2	24*	1	0	-0.6
CC1(C(=O)NCCc2c[nH]c3ccccc23)C=CCN1C(=O)c1ccccc1 (stereo unspecified)	·	·	·	1.2	·	·
CCOc1ccc(C2C=C(c3ccc(C)cc3)Nc3ncnn32)cc1 (stereo unspecified)	-243	-18	23*	1.8	-5	-0.33
COC(=O)C(C)N(C(=O)c1ccc(C(=O)c2ccccc2)cc1)c1c(C)cccc1C (stereo unspecified)	·	·	·	1.3	·	·
O=C(Nc1ccc(-n2cnnn2)cc1)C1CCC1	-2	20*	7	1.1	1	-0.78
Cc1sc(NC(=O)c2ccc(Br)s2)c(C(N)=O)c1C	·	·	·	1.2	·	·
CCn1cnc2sc(C(=O)N3CCN(Cc4ccc5c(c4)OCO5)CC3)c(C)c2c1=O	-3	2	1	1	5	0.3
CC(=O)N1CC=CC1(C)C(=O)NCc1ccc(C)o1 (stereo unspecified)	·	·	·	0.9	·	·
CCC1=C2CC[C@H]3C(=O)NC(=O)[C@H]3[C@H]2[C@@]2(Cc3ccccc3)C(=NCC3CC3)OC(=O)N2C1=O	·	·	·	1.2	·	·
O=c1c(-c2ccco2)[n+]([O-])c2ccccc2n1OCc1ccccn1	2	-16	29*	1.3	13	-0.72
Cc1c(NC(=O)C23CC4CC(CC(C)(C4)C2)C3)c(=O)n(-c2ccccc2)n1C	3	3	1	2*	9	-0.78
CCCCCC1=C2CNC(CC(C)C)(C(=O)OC)C=C2C(C)C1=O (stereo unspecified)	·	·	·	1.3	·	·
COc1ccc(N(C(=O)c2ccco2)S(=O)(=O)c2cccs2)cc1	1	5	8	1	1	-0.08
CCCC/C=C/C(NC(=O)C(C)(C)C)c1ccccc1 (stereo unspecified)	·	·	·	1.2	·	·
CNC(=O)C1(C)C=CCN1C(=O)OC (stereo unspecified)	·	·	·	1.3	·	·
O=C(NCc1cn2ccsc2n1)c1cccc(C(F)(F)F)c1	-8	-18	6	1.1	22*	-1.5
COc1ccccc1CNC(=O)c1cnc2ccccn2c1=O	-14	0	21*	·	7	0.25
O=C1CN(CC(=O)N2CCCCC2)c2ccccc2O1	1	5	0	1.2	-2	2.7
O=C(NC1CCCCC1)C(c1ccc(O)cc1)N(CC1CCCO1)C(=O)C1COc2ccccc2O1 (stereo unspecified)	·	·	·	1.2	·	·
COc1ccc(-c2nc(SC)n(C(=O)c3ccco3)n2)cc1	1	4	24*	1.4	8	-3
O=C(CN1C(=O)c2ccccc2S1(=O)=O)N1CCN(c2ccccc2)CC1	-1	5	1	1.1	1	-1.2
Cc1ccc(S(=O)(=O)NC(=O)NCc2ccc(Cl)cc2)cc1	·	·	·	1.3	·	·
CN(CC(=O)NC1CCCc2ccccc21)S(=O)(=O)c1ccc2c(c1)c(=O)n(C)c(=O)n2C (stereo unspecified)	-3	26*	7	1.1	2	-1.1
SMILES	MMP13 inh	FXIIa mix inh	FXIa inh mix	MT1-MMP txn act	E coli RNAP	WNV protease inh
CCCc1[nH]nc2c1C(c1ccccc1OC)C(C#N)=C(N)O2 (stereo unspecified)	1	2	8	1.1	9	-0.79
Cc1ccccc1S(=O)(=O)Cc1ccc(C(=O)NCCCOC(C)C)o1	-4	11	-3	1.3	8	-5.6*
Cc1cc(-c2ccccc2C(=O)NCc2ccccc2)on1	-3	5	27*	1.1	14	-0.72
CCOC(=O)c1ccc(NC(=O)C(CC)(CC)C(=O)OCC)cc1	-4	50*	1	0.9	11	0.05
COC(=O)c1[nH]c2cc(OC)ccc2c1NC(=O)c1ccc2c(c1)OCO2	6	3	7	1.1	1	-5.6*
N#Cc1c(/N=C/c2ccc(Br)s2)sc2c1CCC2	·	·	·	2*	·	·
COC(=O)Cc1c(C)c2ccc(OCc3nn[nH]n3)cc2oc1=O	·	·	·	1	·	·
COC(=O)C1=C(C)Nc2ccc(C)cc2S1	5	10	9	1.2	8	-0.04
COc1ccc(-c2nnc(SCC(=O)NCc3cccs3)n2CC(C)C)cc1	·	·	·	1.1	·	·
CCCCC(CC)CNC(=O)C1C2C=CC(C2)C1C(=O)O (stereo unspecified)	·	·	·	2.1*	·	·
NCC#CC(CCc1ccccc1)OCc1ccccc1 (stereo unspecified)	·	·	·	1.1	·	·
COC(=O)[C@@]1(Cc2ccc(OC)cc2)[C@H]2c3cc(C(=O)N4CCCC4)n(CCc4c[nH]c5ccc(OC)cc45)c3C[C@H]2CN1C(=O)c1ccccc1	·	·	·	1.1	·	·
CC(=O)N1C2(C=CC1(C)C(=O)NCc1ccc(C)o1)CCCCC2 (stereo unspecified)	·	·	·	1.1	·	·
C[C@@H](C(=O)NCCc1c[nH]c2ccccc12)[C@H]1C[C@]1(C)[C@H](NC(=O)OCc1ccccc1)c1ccccc1	·	·	·	1.1	·	·
CC(C)N(Cc1nc(-c2ccc(Cl)cc2)no1)C(=O)CN(C)S(=O)(=O)c1ccc(Cl)cc1	8	9	-4	1.1	21*	-0.93
O=C(NCCCn1ccnc1)NC(C(F)(F)F)C(F)(F)F	6	-3	5	0.9	6	-0.43
CSc1ccc(-c2nnn(Cc3ccccn3)n2)cc1	-1	-2	11	2*	6	-0.65
O=C1CN(CC(=O)N2CCOCC2)c2ccccc2O1	4	22*	9	1.3	-11	5
CCOC(=O)c1cc(NC(=O)N(C(C)C)C(C)C)c(C)nc1C	·	·	·	1.1	·	·
COc1cc2c(cc1NC(=O)c1ccc3c(c1)OCO3)oc1ccccc12	1	-3	7	2.1*	3	-0.2
CCOC(=O)/C(C#N)=C1/C=Nc2ccccc2N1	14*	4	8	1.4	11	2.7
COC(=O)C1=C(C)N(C)C(C)=C(C(=O)OC)C1c1ccccc1C	7	3	24*	1.2	8	-0.52
O=C(CSc1nc2cc3ccccc3cc2[nH]1)Nc1ccc(F)cc1	·	·	·	1	·	·
Cn1c(=O)c2cc(NC(=O)c3ccccc3Cl)c(=O)oc2n(C)c1=O	2	1	33*	1.1	7	0.72
COc1ccccc1-c1nc(-c2ccncc2)no1	-2	13	1	1	·	1.3
